Measured values published in PubChem BioAssay (NCI).
This is part of a sample that, as a whole, favours compounds with a hit. Of some 79,000 tested, about 15% had one in any assay. Unmarked numbers belong to inactive results. Calls of active or inactive are those of the source. No stated cut-off is given here; in the data, active means growth inhibition above about 70%; inactive means the rest.

Key:
[1] = NCI Yeast Anticancer Drug Screen. Data for the rad50 strain (AID 155);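 further: 0% = growth of vehicle-only cultures of the same strain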; details: S. cerevisiae rad50 strain growth inhibition; at 50.0 µM; stronger effect = higher value
Method in brief: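 Readout: growth inhibition relative to vehicle-treated cultures. Compound exposure was carried out in a genetically defined yeast strain deficient in DNA damage repair.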

[2] = NCI Yeast Anticancer Drug Screen. Data for the mec2-1 strain (AID 157); details: S. cerevisiae mec2-1 strain, at 50.0 µM, stronger effect = higher value
Method in brief: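 mec2-1 yeast strain, carrying an alteration in DNA damage repair or cell cycle control, was exposed to compounds; growth inhibition was measured relative to vehicle-treated controls.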

[3] = NCI Yeast Anticancer Drug Screen. Data for the sgs1 mgt1 strain (AID 161);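 further: 0% = growth of cultures given vehicle only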; details: S. cerevisiae sgs1 mgt1 strain, at 50.0 µM, stronger effect = higher value
Method in brief: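 Compounds are added to genetically altered yeast, and growth is compared with cultures given vehicle alone to give percent inhibition.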

[4] = NCI Yeast Anticancer Drug Screen. Data for the cln2 rad14 strain (AID 165);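 further: 0% = growth equal to vehicle treated cultures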; details: S. cerevisiae cln2 rad14 strain, at 50.0 µM, stronger effect = higher value
Method in brief: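 Yeast carrying cln2 and rad14 alterations (cell cycle control and DNA damage repair) were exposed to compounds. Growth inhibition was measured against vehicle-treated controls.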

[5] = NCI Yeast Anticancer Drug Screen. Data for the bub3 strain (AID 167); details: S. cerevisiae bub3 mutant strain, at 50.0 µM, stronger effect = higher value
Method in brief: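 Readout: yeast growth inhibition, expressed relative to vehicle-only wells. The test organism is a mutant strain from a panel with lesions in DNA repair or checkpoint genes.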

[6] = NCI Yeast Anticancer Drug Screen. Data for the mlh1 rad18 strain (AID 175); details: S. cerevisiae mlh1 rad18 strain growth inhibition; at 50.0 µM; stronger effect = higher value
Method in brief: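 Growth inhibition of the yeast strain was measured after compound exposure and expressed relative to vehicle-treated controls. The strain carries defined defects in DNA damage repair.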

O=C1C(CO)=C[C@H](O)[C@H]2O[C@@H]12
growth inhibition [1]: -4.3%
growth inhibition [2]: 0.3%
growth inhibition [3]: -9.45%
growth inhibition [4]: 7.85%
growth inhibition [5]: 8.65%
growth inhibition [6]: -29.4%

COc1ccc(C(Cc2cc(OC)c(OC)cc2Br)NC=O)cc1OC (stereo not drawn)
growth inhibition [1]: 0.3%
growth inhibition [2]: 7.35%
growth inhibition [3]: -7.55%
growth inhibition [4]: -3.15%
growth inhibition [5]: 5%
growth inhibition [6]: 31.4%

COC1Cc2c(C)c(OC(C)=O)c3cccnc3c2O1 (stereo not drawn)
growth inhibition [1]: 18.6%
growth inhibition [2]: -17.4%
growth inhibition [3]: 10.8%
growth inhibition [4]: 18.6%
growth inhibition [5]: 4.25%
growth inhibition [6]: 5.65%

COc1cc(C2C3=C(CCCC3=O)N(c3ccc(C)cc3)C3=C2C(=O)CCC3)c([N+](=O)[O-])cc1OC
growth inhibition [1]: -10.8%
growth inhibition [2]: -4.2%
growth inhibition [3]: 2.65%
growth inhibition [4]: 2.2%
growth inhibition [5]: 4.3%
growth inhibition [6]: -0.3%

Cn1c(=O)c2c(ncn2CCNC(c2ccccc2)c2cccc(Cl)c2)n(C)c1=O (stereo not drawn)
growth inhibition [1]: 6%
growth inhibition [2]: -8.05%
growth inhibition [3]: 4.35%
growth inhibition [4]: -8.3%
growth inhibition [5]: 0.8%
growth inhibition [6]: 12.8%

Cc1nc2ccccc2c(=O)o1
growth inhibition [1]: -12.2%
growth inhibition [2]: 7.05%
growth inhibition [3]: 9.85%
growth inhibition [4]: 15.1%
growth inhibition [5]: -5.65%
growth inhibition [6]: -21%

O=c1[nH]c(Br)nc2c(Br)c[nH]c12
growth inhibition [1]: -17.1%
growth inhibition [2]: -0.15%
growth inhibition [3]: -18.4%
growth inhibition [4]: -12.8%
growth inhibition [5]: -22.2%
growth inhibition [6]: -18.9%

O=c1[nH]c2cc([N+](=O)[O-])ccc2c2ccc(Cl)cc12
growth inhibition [1]: 57.4%
growth inhibition [2]: 0%
growth inhibition [3]: 4.85%
growth inhibition [4]: 2.75%
growth inhibition [5]: 6.5%
growth inhibition [6]: 27.6%

C=C1CC[C@H]2C(C)=CC[C@@H]3[C@H](OC(=O)[C@H]3CN(C)C)[C@@H]12
growth inhibition [1]: 8.05%
growth inhibition [2]: -4.45%
growth inhibition [3]: 1.5%
growth inhibition [4]: 32.7%
growth inhibition [5]: 26.4%
growth inhibition [6]: 16.2%

O=C1CC2(CCc3ccccc32)C(=O)N1CN1CCN(CCO)CC1 (stereo not drawn)
growth inhibition [1]: 12.6%
growth inhibition [2]: -5.8%
growth inhibition [3]: 3.9%
growth inhibition [4]: 9%
growth inhibition [5]: 7.15%
growth inhibition [6]: 11.9%

CN(C)CC1CN(C)CC(CN(C)C)C1(O)C(C(=O)N(C)C)c1ccccc1 (stereo not drawn)
growth inhibition [1]: 75.2% (active)
growth inhibition [2]: 50%
growth inhibition [3]: 65.2%
growth inhibition [4]: 36.4%
growth inhibition [5]: 49.7%
growth inhibition [6]: 62.2%

CCOC(=O)C(=O)c1c[nH]c2ccccc12
growth inhibition [1]: -3.35%
growth inhibition [2]: 2.45%
growth inhibition [3]: -2.5%
growth inhibition [4]: -12.1%
growth inhibition [5]: 6.4%
growth inhibition [6]: 10%

C/C=C\C(=O)OCC(C)COC(=O)/C=C/C (stereo not drawn)
growth inhibition [1]: 21.7%
growth inhibition [2]: 15.9%
growth inhibition [3]: 4.9%
growth inhibition [4]: 9.4%
growth inhibition [5]: 2.65%
growth inhibition [6]: 6.65%

NN1C(=O)CC(c2cccc(Cl)c2)C1=O (stereo not drawn)
growth inhibition [1]: 1.7%
growth inhibition [2]: 4.55%
growth inhibition [3]: -2.4%
growth inhibition [4]: 21.9%
growth inhibition [5]: -2.6%
growth inhibition [6]: 32.3%

Cc1ccc(CNC(=O)Nc2c(C)cccc2C)cc1C
growth inhibition [1]: 8.8%
growth inhibition [2]: 2.55%
growth inhibition [3]: 9.75%
growth inhibition [4]: -6.3%
growth inhibition [5]: 14.4%
growth inhibition [6]: 3.45%

COc1cc(/C=C/C(=O)c2sc(NNC(C)=O)nc2C)ccc1O
growth inhibition [1]: 15.6%
growth inhibition [2]: 6.85%
growth inhibition [3]: 19.3%
growth inhibition [4]: 23.1%
growth inhibition [5]: 18.8%
growth inhibition [6]: 27.1%

O=c1[nH]c2cc(Cl)ccc2nc1/C=C(\O)c1ccco1
growth inhibition [1]: 7.55%
growth inhibition [2]: -10.4%
growth inhibition [3]: -16.1%
growth inhibition [4]: 10.3%
growth inhibition [5]: -33.6%
growth inhibition [6]: 13.3%

Cc1cc(=O)oc2c(CNC(C(=O)O)C(C)C)c(O)ccc12 (stereo not drawn)
growth inhibition [1]: 5.05%
growth inhibition [2]: -15.9%
growth inhibition [3]: -19.7%
growth inhibition [4]: 7.5%
growth inhibition [5]: -16.8%
growth inhibition [6]: -6.4%

O=C1OC(c2ccccc2)(c2ccccc2)CC1c1ccccc1 (stereo not drawn)
growth inhibition [1]: 9.05%
growth inhibition [2]: 7.5%
growth inhibition [3]: 12.8%
growth inhibition [4]: -44%
growth inhibition [5]: -4.25%
growth inhibition [6]: 20.7%

CCOC(=O)NOC1CCCCO1 (stereo not drawn)
growth inhibition [1]: 1.05%
growth inhibition [2]: -6.8%
growth inhibition [3]: -3.2%
growth inhibition [4]: -14.6%
growth inhibition [5]: -10.9%
growth inhibition [6]: 4.95%

CC(C)=CC(=O)n1nc2c(c1CC(C)C)C(=O)C(Nc1ccccc1)=CC2=O
growth inhibition [1]: 35.1%
growth inhibition [2]: 3.25%
growth inhibition [3]: 21%
growth inhibition [4]: 24.8%
growth inhibition [5]: 1.3%
growth inhibition [6]: 27.4%

CN(C)C1=C(c2ccccc2)C(=O)C(c2ccccc2)=C1c1ccccc1
growth inhibition [1]: 39.8%
growth inhibition [2]: 3.25%
growth inhibition [3]: 22.1%
growth inhibition [4]: -32.3%
growth inhibition [5]: 7.05%
growth inhibition [6]: 13.3%

CC(C)(C#N)C(C)(C)c1cnc2ccccc2c1
growth inhibition [1]: 15.2%
growth inhibition [2]: -7.15%
growth inhibition [3]: -9.4%
growth inhibition [4]: -52.5%
growth inhibition [5]: -2.25%
growth inhibition [6]: -12.4%

COC(=O)C1c2ccccc2CC(=O)N1NC(C)=O (stereo not drawn)
growth inhibition [1]: 15.6%
growth inhibition [2]: 1.65%
growth inhibition [3]: -19.4%
growth inhibition [4]: 9.65%
growth inhibition [5]: 5.3%
growth inhibition [6]: 10.4%

CC1C(O)=C(O)c2ccccc2N1O (stereo not drawn)
growth inhibition [1]: -9.15%
growth inhibition [2]: -11.1%
growth inhibition [3]: -8.6%
growth inhibition [4]: 12.5%
growth inhibition [5]: -6.25%
growth inhibition [6]: -10.7%

c1ccc(CCc2nc3ccccc3[nH]2)cc1
growth inhibition [1]: -1.9%
growth inhibition [2]: 11.1%
growth inhibition [3]: 1.5%
growth inhibition [4]: -33.6%
growth inhibition [5]: -37.1%
growth inhibition [6]: -10.9%

O=P1(c2ccccc2)c2ccccc2CCc2ccccc21
growth inhibition [1]: 18%
growth inhibition [2]: 2.75%
growth inhibition [3]: 21.8%
growth inhibition [4]: 22.1%
growth inhibition [5]: 2.25%
growth inhibition [6]: 8.35%

Nc1nc(C=O)c(CCc2ccccc2)c(=O)[nH]1
growth inhibition [1]: 6.8%
growth inhibition [2]: 8.95%
growth inhibition [3]: -7.8%
growth inhibition [4]: -28.7%
growth inhibition [5]: -11%
growth inhibition [6]: -12.4%

CCOC(=O)CN(c1scc(-c2ccccc2)c1C(=O)OCC)S(=O)(=O)c1ccc(C)cc1
growth inhibition [1]: -15.7%
growth inhibition [2]: -28.6%
growth inhibition [3]: 0.05%
growth inhibition [4]: -57.6%
growth inhibition [5]: -2.7%
growth inhibition [6]: 0.85%

Cc1cc(NC(=O)NC(=O)c2ccccc2NC(=O)CN(C)C)ccc1Oc1ncc(Br)cn1
growth inhibition [1]: -10.3%
growth inhibition [2]: -28.9%
growth inhibition [3]: 0.5%
growth inhibition [4]: -6.2%
growth inhibition [5]: -21%
growth inhibition [6]: -26.7%

CNC(=O)OCC#CCOC(=O)NC
growth inhibition [1]: -17.5%
growth inhibition [2]: -9.9%
growth inhibition [3]: -23.2%
growth inhibition [4]: -4.85%
growth inhibition [5]: -10.5%
growth inhibition [6]: -25.1%

CCN(CC(=O)O)C(=O)c1cccnc1
growth inhibition [1]: -17.9%
growth inhibition [2]: 4.05%
growth inhibition [3]: -33.4%
growth inhibition [4]: -28.7%
growth inhibition [5]: -6.6%
growth inhibition [6]: -6.4%

CCCNN(CCC)C(N)=O
growth inhibition [1]: 0.6%
growth inhibition [2]: 13.7%
growth inhibition [3]: -5.75%
growth inhibition [4]: 2.75%
growth inhibition [5]: 24.1%
growth inhibition [6]: -7.25%

CC(=O)OCC1=COC(OC(=O)CC(C)(C)OC(C)=O)C2C1=CC(OC(=O)CC(C)C)[C@@]21CO1 (stereo partly drawn)
growth inhibition [1]: 14.4%
growth inhibition [2]: 16.4%
growth inhibition [3]: 3.6%
growth inhibition [4]: 6.3%
growth inhibition [5]: 6.75%
growth inhibition [6]: 9.95%

Cc1cc(=O)c2ccccc2n1CCCCCCCCCCn1c(C)cc(=O)c2ccccc21
growth inhibition [1]: -12.1%
growth inhibition [2]: -0.25%
growth inhibition [3]: -17%
growth inhibition [4]: -21.9%
growth inhibition [5]: -26.6%
growth inhibition [6]: 26.4%

O=C1CCCc2c1cc1c3c(cccc23)CC1
growth inhibition [1]: -9.9%
growth inhibition [2]: -23.2%
growth inhibition [3]: 0.7%
growth inhibition [4]: -15.6%
growth inhibition [5]: 9.8%
growth inhibition [6]: -1.85%

O=C(c1ccc(C2CCCCC2)cc1)C(C(c1ccccc1)N1CCOCC1)N1CCOCC1 (stereo not drawn)
growth inhibition [1]: -54.7%
growth inhibition [2]: -16.6%
growth inhibition [3]: -19.9%
growth inhibition [4]: -10.6%
growth inhibition [5]: -3.75%
growth inhibition [6]: 23.9%

O=C1OC(C(=O)O)Cc2ccccc21 (stereo not drawn)
growth inhibition [1]: -16.1%
growth inhibition [2]: -15.2%
growth inhibition [3]: -3.15%
growth inhibition [4]: -5.1%
growth inhibition [5]: -2.3%
growth inhibition [6]: -13.3%
